High-throughput results deposited in PubChem by Broad Institute.
BioA inh – M. tuberculosis BioA enzyme inhibitors, primary screen, biochemical, plate reader, single point, HTS; inhibition, % at 9.99 µM; purified M. tuberculosis BioA enzyme; 360,000 compounds, 0.096% hits; 7,8-diaminopelargonic acid synthase BioA (Mycobacterium tuberculosis); in the data active = inhibition above about 40%
PfHsp40 yeast – rescue of yeast from PfHsp40 toxicity, primary screen, S. cerevisiae, ATP luminescence. S. cerevisiae expressing PfHsp40, growth rescue. 340,000 compounds, 0.68% hits. growth rescue, % at 12.5 µM; in the data active = growth rescue above about 28%, passing the limit was not always enough;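 note: yeast W303a lacking pdr1 and pdr3 grown in galactose medium; growth measured after three days at 30 °C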
TcdB GH inh – TcdB glycohydrolase inhibitors, primary screen, biochemical, single point, plate reader. Toxin B (Clostridioides difficile), P18177. TcdB glycohydrolase enzymatic assay. inhibition, % at 9.99 µM. 350,000 compounds, 0.24% hits. AID 652162, 2013; in the data active = inhibition above about 10%
FadD28 FP inh – inhibitors of FadD28 bisubstrate probe binding, primary screen, biochemical, fluorescence polarization, single point; Mycobacterium tuberculosis FadD28 fatty-acid-AMP ligase; inhibition, % at 12.5 µM; 360,000 compounds, 0.22% hits; AID 588549, 2011; in the data active = inhibition above about 8.5%, passing the limit was not always enough
PrP UTR inh – inhibition of PrP 5' UTR reporter expression; cell-based PrP 5' UTR mRNA reporter, plate reader; inhibition, % (concentration not given with the values); 340,000 compounds, 0.35% hits; AID 488862, 2010; in the data active = inhibition above about 52%
A number is an active result; – = inactive; · = no result shown. Sampled rows, rich in hits. Any-hit rate of the full collection: about 1.1%.

SMILES	BioA inh	PfHsp40 yeast	TcdB GH inh	FadD28 FP inh	PrP UTR inh
O=C(Oc1cccc(C(=S)N2CCOCC2)c1)c1ccc([N+](=O)[O-])cc1[N+](=O)[O-]	·	44	–	–	–
Oc1ccccc1N=Cc1ccc[nH]1	–	55	·	–	–
CO[C@H]1CN(C)C(=O)c2ccc(NC(C)=O)cc2OC[C@@H](C)N(Cc2ccc(F)cc2)C[C@@H]1C	–	·	–	·	·
O=C(O)c1ccc(/C=C/c2ccc3cccc(O)c3n2)cc1	·	–	–	–	–
COc1cc(OC)cc(C(=O)N2CCN(Cc3cccc(F)c3)CC2)c1	–	–	·	–	–
O=C1CC(=Nc2ccc([N+](=O)[O-])cc2)NN1c1c(Cl)cc(Cl)cc1Cl	–	·	–	15	·
O=C(CCN1C(=O)/C(=C/c2ccco2)SC1=S)Nc1ccc(O)cc1C(=O)O	–	–	–	21	·
COc1cc(NC(=O)c2ccc3c(c2)OCCO3)ccc1NC(=O)c1cccs1	·	71	–	–	–
Clc1ccc2[nH]c3c(NCCN4CCOCC4)ncnc3c2c1	–	–	·	–	–
CO[C@H]1CN(C)C(=O)c2ccc(NS(=O)(=O)c3ccc(Oc4ccccc4)cc3)cc2OC[C@@H](C)NC[C@@H]1C	–	·	–	·	·
C[C@@]12C(=O)Nc3ccc(F)cc3C(=O)N1[C@H]1c3ccccc3OC[C@@H]1[C@@H]2c1ccccc1	–	138	·	–	–
O=C(c1ccc(F)cc1)C1CCN(Cc2ccccc2F)CC1	–	·	–	–	·
Clc1ccc(C(Cn2ccnc2)OCc2csc3c(Cl)cccc23)c(Cl)c1 (centres undefined)	–	80	–	–	–
CCOC(=O)C1CCCN(C(=O)c2cc(Nc3ccc(OC)cc3)nc3ccccc23)C1 (centres undefined)	–	–	·	22	–
COc1ccc(Nc2nc(-c3cccs3)nc3ccccc23)cc1	–	–	–	–	–
CCCCCCCCCCCC(=O)c1c(O)cccc1O	–	165.0	–	–	–
c1ccc(CC2CCN(Cc3ccccn3)CC2)cc1	·	50	–	–	–
COc1ccc(-c2ccc3c(c2)[C@H]2[C@H](CCN2S(=O)(=O)c2ccc(OC)cc2)[C@@H](CO)N3C)cc1	–	·	–	·	·
COc1ccc(S(=O)(=O)N(C)C[C@@H]2Oc3c(NS(=O)(=O)c4ccc(Cl)cc4)cccc3C(=O)N([C@@H](C)CO)C[C@@H]2C)cc1	–	·	·	·	·
CCOc1ccccc1-n1c(=S)sc2c(=O)n(-c3ccc(F)cc3)c(SCC(=O)O)nc21	–	–	20	·	–
COc1ccccc1CCC(=O)Nc1cccc(S(=O)(=O)N2CCOCC2)c1	–	–	–	–	–
COC(=O)c1sc(N)c(C(=O)OC)c1CSc1nnnn1C	–	–	·	–	–
CC[C@H](C)C1NC(=O)[C@H](CC(=O)O)NC(=O)c2cc([N+](=O)[O-])cc(I)c2NCCC(C(N)=O)NC1=O (some centres undefined)	–	–	–	–	–
Cc1ccc(C(c2cc(Cl)c3cccnc3c2O)N2CCN(C)CC2)cc1 (centres undefined)	–	61	·	–	–
C[C@@H]1CCCCO[C@H](CN(C)C(=O)C2CCCCC2)[C@@H](C)CN([C@@H](C)CO)C(=O)c2cc(NC(=O)c3ccncc3)ccc2O1	–	·	–	·	·
SMILES	BioA inh	PfHsp40 yeast	TcdB GH inh	FadD28 FP inh	PrP UTR inh
Cc1ccccc1C(=O)NNC(=S)NC(=O)c1ccccc1	·	169.4	·	–	–
O=C(C[C@@H]1C=C[C@@H](NC(=O)c2ccncc2)[C@H](CO)O1)NCC1CC1	–	·	–	·	·
COc1cnc(-c2ccccn2)nc1Sc1ccc(C)cc1	·	358.7	–	–	–
Cc1cc(C)c(OCC(=O)Nc2nc(-c3ccccn3)cs2)c(C)c1	–	313	–	–	–
CC1(C)C(/C=C/C=C/C=C/C=C2\N(CCCCS(=O)(=O)O)c3ccc4ccccc4c3C2(C)C)=[N+](CCCCS(=O)(=O)[O-])c2ccc3ccccc3c21	–	–	·	11.7	–
CCCCC(=O)NC(=S)NNC(=O)CCc1ccccc1	–	336.6	–	–	–
C[C@H]1CN([C@@H](C)CO)C(=O)c2cc(NC(=O)C3CCCCC3)ccc2O[C@@H]1CN(C)C	–	·	–	·	·
Cc1ccc(-c2cc(-c3ccccc3)cc(-c3ccccc3)[n+]2-c2ccccc2)cc1	–	–	–	–	–
O=C(C[C@@H]1CC[C@H](NC(=O)CN2CCOCC2)[C@@H](CO)O1)NCCc1ccncc1	–	·	–	·	·
O=C1ON=C(c2ccc(Cl)c([N+](=O)[O-])c2)/C1=C/c1cccc([N+](=O)[O-])c1O	–	–	–	–	–
CC1CC(C)C(=NNC(N)=O)C(C(O)CC2CCC(=O)NC2=O)C1 (centres undefined)	–	33	–	·	–
CC(=O)Nc1ccc(NC(=O)Cc2ccc(S(=O)(=O)N3CCCCC3)cc2)cc1	–	–	12.6	–	–
C/C(=N\N=C(/N)SC1CC(=O)N(c2ccc(Cl)c(Cl)c2)C1=O)c1cccs1 (centres undefined)	–	37	–	–	–
CCCOc1ccc(CSCCNC(=S)Nc2ccccc2)cc1	·	216	·	–	–
Cc1ccc(C(=O)OCC(=O)c2cc(C)n(CC3CCCO3)c2C)cc1 (centres undefined)	·	–	16.2	–	–
CNc1n[nH]c(=S)s1	–	–	24.3	–	–
O=[N+]([O-])c1cccnc1S(=O)(=O)c1ccccc1	·	104	–	–	–
COc1ccc2nc(NNC(=O)C3COc4ccccc4O3)sc2c1 (centres undefined)	–	–	39.4	–	–
CCCC(=O)Nc1ccc2c(c1)C(=O)N(C)C[C@H](OC)[C@@H](C)CN(CCC(F)(F)F)[C@@H](C)CO2	–	·	–	·	·
O=C(Oc1ccc(N(C(=O)c2ccncc2)S(=O)(=O)c2ccc(Cl)cc2)cc1)c1ccncc1	–	422	–	–	–
CC(=O)Nc1ccc(NC(=O)CN(C)CC(=O)Nc2ccccc2Br)cc1	·	–	–	–	–
COc1ccc(NC(=O)Nc2ccc3c(c2)CC(=O)N([C@H](C)CO)C[C@H](C)[C@@H](CN(C)Cc2ccc4c(c2)OCO4)O3)cc1	–	·	–	·	·
CC1CCN(CCCn2c(=S)[nH]c3c(sc4ccccc43)c2=O)CC1	–	–	11.5	–	–
CO[C@@H](CN(C)C(=O)c1cnccn1)[C@H](C)CN([C@@H](C)CO)S(=O)(=O)c1ccc(Cl)cc1	–	·	–	·	·
C[n+]1c(-c2ccc(C=NNC(=O)c3ccc(C(=O)NN=Cc4ccc(-c5cn6ccccc6[n+]5C)cc4)cc3)cc2)cn2ccccc21	·	92	–	–	–
SMILES	BioA inh	PfHsp40 yeast	TcdB GH inh	FadD28 FP inh	PrP UTR inh
CCOc1ccc(CC(=O)Nc2nccs2)cc1OCC	·	37.9	–	–	–
Cc1ccc(S(=O)(=O)N(C(=O)c2ccncc2)c2ccc(OC(=O)c3ccncc3)cc2)cc1	·	372	·	–	–
O=C(NC(=S)Nc1ccccc1[N+](=O)[O-])c1ccccc1	·	–	–	–	–
O=C(CCc1ccccc1)NNC(=S)NCCc1ccccc1	–	–	–	–	–
N#Cc1c(NC(=O)c2ccccc2)sc2c1CCCCC2	–	–	·	–	–
COc1ccccc1OCCNC(=O)c1ccc(Br)cc1	–	168	–	–	·
Cc1cccc(C)c1NC(=O)CSc1nnc(NC(=O)CN2CCOCC2)s1	–	63.9	·	–	–
O=C(/C=C/c1c(F)cccc1Cl)c1ccc(O)cc1	·	37	–	–	–
Cc1ccc(NC(=O)c2ccc(Cl)c(NC(=O)c3cccs3)c2)cc1	–	35	–	–	–
CC(C)(C)CC(=O)O/N=C(\N)c1ccccn1	·	72	·	–	–
O=C(O)c1cccc(-n2cccc2/C=C\[N+](=O)[O-])c1	·	–	–	–	–
Cc1noc(C)c1NC(=O)N(C)C[C@H]1Oc2ccc(NC(=O)Cn3cnnn3)cc2CC(=O)N([C@@H](C)CO)C[C@H]1C	–	·	·	·	·
